The results in this text go back to PubChem BioAssay (EPA / NIEHS).

The target of assay [1] is rat Histamine Receptor (H3), Hrh3 (gene 85268) (UniProt Q9QYN8). Nature of the assay: NVS_GPCR_rH3: NovaScreen (NVS) G Protein-Coupled Receptor Assay for rat Histamine Receptor (H3) (AID 2283303). The procedure, abridged:
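Rat forebrain membranes incubated 1 h with compound; radioligand displacement measured by filter-based scintillation counting. Single-concentration duplicates at 25 µM, then concentration-response up to 50 µM, relative to DMSO.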

The target in a further assay is Adra2b (gene 24174) (UniProt P19328). Nature of the assay: NVS_GPCR_rmAdra2B: NovaScreen (NVS) G Protein-Coupled Receptor Assay for hybird cells Adrenergic, Alpha 2B Receptor (Adra2B) (AID 2283306). In outline:
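Radioligand filter-binding assay on membrane proteins from neuroglioma/blastoma hybrid cells (rodent), 1 h after dosing; scintillation counting, loss of signal vs DMSO. Primary screen in duplicate at 25 uM, actives then run in concentration series.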

Assay [2] concerns the target rat Opioid Receptor, Non-selective Sodium (Na+) Binding, Oprm1 (gene 25601) (UniProt P33535). Nature of the assay: NVS_GPCR_rOpiate_NonSelectiveNa: NovaScreen (NVS) G Protein-Coupled Receptor Assay for rat Opioid Receptor, Non-selective Sodium (Na+) Binding (AID 2283311). The procedure, abridged: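 Rat forebrain membranes, radioligand displacement with filter scintillation counting, 1.5 h incubation. Screened in duplicate at 25 µM; hits then run in concentration-response up to 50 µM; loss of binding fitted versus DMSO.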

The target in assay [3] is rat Neurotensin Receptor (NTS), Ntsr1 (gene 366274) (UniProt P20789). Nature of the assay: NVS_GPCR_rNTS: NovaScreen (NVS) G Protein-Coupled Receptor Assay for rat Neurotensin Receptor (NTS) (AID 2283308). How it is done:
NVS_GPCR_rNTS is a biochemical, single-readout assay that uses extracted gene-proteins from Rat forebrain membranes in a tissue-based cell-free assay. Measurements were taken 1 hour after chemical dosing in a 48-well plate.NVS_GPCR_rNTS is one of one assay component(s) measured or calculated from the NVS_GPCR_rNTS assay. It is designed to make measurements of radioligand binding, a form of binding reporter, as detected with scintillation counting signals by Filter-based radiodetection technology.Data from the assay component NVS_GPCR_rNTS was analyzed into 1 assay endpoint. This assay endpoint, NVS_GPCR_rNTS, was analyzed in the positive analysis fitting direction relative to DMSO as the negative control and baseline of activity. […] Furthermore, this assay endpoint can be referred to as a primary readout, because the performed assay has only produced 1 assay endpoint. […]
Binding assays used specific radioligands (tritiated, iodinated) with non-radioactive competitive displacement ligands in agonist or antagonist protocols (as indicated) and various reference compounds and inhibitors to titrate specific binding to receptors and transporters. Most enzyme assays (CYPs, kinases, phosphatases, proteases, HDACs) used recombinant protein and specific substrates (fluorescence mostly, some colorimetric and radioactive) and inhibitors, followed by a biochemical separation of substrate and product. […]

The target of assay [4] is human Neonicotinoid receptor (NNR), CHRNA2 (gene 1135) (UniProt Q15822). Nature of the assay: NVS_LGIC_hNNR_NBungSens: NovaScreen (NVS) Ligand-Gated Ion Channel Assay for human Neonicotinoid receptor (NNR) (AID 2283313). In outline:
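Radioligand displacement on human neuroblastoma membranes, 2 h, filter-based scintillation counting. Primary screen in duplicate at 25 uM; chemicals passing threshold (e.g. 30% inhibition) run singleton concentration-response to 50 uM; loss of binding fitted versus DMSO.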

Inconclusive results are not listed. Active and inactive are the calls of the source. How the source made its calls: active means hit-call score of the fitted dose curve at least 0.9, where 1 is the maximum; inconclusive means response in the unintended direction; inactive means score below 0.9.

Sequence of rat Opioid Receptor, Non-selective Sodium (Na+) Binding, Oprm1 (gene 25601) (P33535 whole entry, looked up): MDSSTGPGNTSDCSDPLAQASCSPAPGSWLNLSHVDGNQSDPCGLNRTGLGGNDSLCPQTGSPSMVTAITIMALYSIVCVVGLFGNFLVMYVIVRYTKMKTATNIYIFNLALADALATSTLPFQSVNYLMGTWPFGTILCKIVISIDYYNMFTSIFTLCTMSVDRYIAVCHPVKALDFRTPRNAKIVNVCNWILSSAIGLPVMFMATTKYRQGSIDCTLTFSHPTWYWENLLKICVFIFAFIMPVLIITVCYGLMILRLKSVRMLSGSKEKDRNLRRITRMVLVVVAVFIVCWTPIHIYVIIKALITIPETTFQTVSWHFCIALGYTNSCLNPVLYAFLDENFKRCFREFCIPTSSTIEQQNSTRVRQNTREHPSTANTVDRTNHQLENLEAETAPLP
Sequence of human Neonicotinoid receptor (NNR), CHRNA2 (gene 1135) (Q15822 whole entry, looked up): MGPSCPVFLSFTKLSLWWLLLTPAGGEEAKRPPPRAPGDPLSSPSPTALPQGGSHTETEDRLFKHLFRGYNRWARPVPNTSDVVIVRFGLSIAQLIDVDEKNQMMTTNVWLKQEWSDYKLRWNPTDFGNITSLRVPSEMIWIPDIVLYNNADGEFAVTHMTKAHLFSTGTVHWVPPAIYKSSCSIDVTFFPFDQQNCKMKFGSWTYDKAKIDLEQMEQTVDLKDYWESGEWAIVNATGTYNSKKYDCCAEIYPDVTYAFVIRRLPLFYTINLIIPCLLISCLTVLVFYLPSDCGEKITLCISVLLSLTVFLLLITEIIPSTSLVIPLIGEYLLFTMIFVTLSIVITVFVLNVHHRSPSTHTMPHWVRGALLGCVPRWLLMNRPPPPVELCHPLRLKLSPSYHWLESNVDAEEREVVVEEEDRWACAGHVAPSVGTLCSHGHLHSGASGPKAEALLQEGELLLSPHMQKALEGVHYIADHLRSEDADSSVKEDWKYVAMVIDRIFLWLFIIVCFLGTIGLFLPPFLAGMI
Sequence of Adra2b (gene 24174) (P19328 whole entry, looked up): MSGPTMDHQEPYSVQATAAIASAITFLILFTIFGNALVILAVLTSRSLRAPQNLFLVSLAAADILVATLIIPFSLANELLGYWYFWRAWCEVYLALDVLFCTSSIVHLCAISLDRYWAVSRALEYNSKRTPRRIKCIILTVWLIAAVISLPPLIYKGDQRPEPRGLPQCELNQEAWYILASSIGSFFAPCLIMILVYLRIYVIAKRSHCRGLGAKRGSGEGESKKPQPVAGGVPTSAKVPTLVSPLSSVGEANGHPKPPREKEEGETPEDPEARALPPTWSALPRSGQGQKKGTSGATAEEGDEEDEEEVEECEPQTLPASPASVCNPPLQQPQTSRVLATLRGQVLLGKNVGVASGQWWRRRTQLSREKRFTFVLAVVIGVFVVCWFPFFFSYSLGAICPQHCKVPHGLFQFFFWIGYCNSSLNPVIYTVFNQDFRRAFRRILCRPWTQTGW
Sequence of rat Histamine Receptor (H3), Hrh3 (gene 85268) (Q9QYN8 whole entry, looked up): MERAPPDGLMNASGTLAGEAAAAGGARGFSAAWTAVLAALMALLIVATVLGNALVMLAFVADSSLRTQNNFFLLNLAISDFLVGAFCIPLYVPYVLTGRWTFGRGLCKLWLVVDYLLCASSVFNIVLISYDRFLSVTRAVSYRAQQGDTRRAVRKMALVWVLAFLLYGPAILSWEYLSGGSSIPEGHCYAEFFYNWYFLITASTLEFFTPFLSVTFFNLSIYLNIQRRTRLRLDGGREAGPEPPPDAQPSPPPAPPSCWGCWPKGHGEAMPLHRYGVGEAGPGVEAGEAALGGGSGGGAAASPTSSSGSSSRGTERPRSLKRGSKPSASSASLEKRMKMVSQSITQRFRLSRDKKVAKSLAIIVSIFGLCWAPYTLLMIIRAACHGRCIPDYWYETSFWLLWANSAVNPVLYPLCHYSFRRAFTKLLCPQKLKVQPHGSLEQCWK
Sequence of rat Neurotensin Receptor (NTS), Ntsr1 (gene 366274) (P20789 whole entry, looked up): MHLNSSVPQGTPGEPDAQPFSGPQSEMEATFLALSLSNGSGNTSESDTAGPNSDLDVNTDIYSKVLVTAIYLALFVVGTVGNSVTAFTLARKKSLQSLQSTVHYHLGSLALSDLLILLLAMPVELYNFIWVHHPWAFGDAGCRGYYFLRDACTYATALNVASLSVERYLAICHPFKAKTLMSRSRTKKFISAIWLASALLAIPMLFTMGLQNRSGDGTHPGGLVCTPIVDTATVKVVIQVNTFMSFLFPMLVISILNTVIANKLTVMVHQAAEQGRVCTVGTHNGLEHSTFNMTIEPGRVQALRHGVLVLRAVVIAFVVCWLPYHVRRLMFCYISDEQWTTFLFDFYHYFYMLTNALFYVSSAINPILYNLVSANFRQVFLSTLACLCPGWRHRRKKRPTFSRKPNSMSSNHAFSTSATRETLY

As for `O=C(Nc1ccccc1)Nc1cnns1`, the outcome (in assay [1]; with Adra2b (gene 24174); in assay [2]) was inactive. As to `CCCN(CCOc1c(Cl)cc(Cl)cc1Cl)C(=O)n1ccnc1`, in the assay with Adra2b (gene 24174), the AC50 was 3.65 µM (active).

In the case of `CNC(=O)/C=C(\C)OP(=O)(OC)OC`, the call in assay [3] was inactive. For the compound `CCOCN(C(=O)CCl)c1c(C)cccc1CC`, the call in assay [2] was inactive. In the case of `O=[N+]([O-])/N=C1\NCCN1Cc1ccc(Cl)nc1`, in assay [4], the AC50 is 8.29 µM (active).

On to `CCC(C)(C)C(=O)OC1=C(c2ccc(Cl)cc2Cl)C(=O)OC12CCCCC2`, for which the outcome in assay [4] was inactive.

Broadly, the AC50 is the concentration at which the activity in the assay is half-maximal.
